From PubChem BioAssay (NCI)
This is part of a sample that, as a whole, favours compounds with a hit. Of some 79,000 tested, about 15% had one in any assay. Activity calls are given as the source filed them. Cut-off read from the data, not from the text of the source: active = growth inhibition above about 70%; inactive = the rest.

How the values were obtained:
[1] = NCI Yeast Anticancer Drug Screen. Data for the wt2 strain (AID 169);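 note: 0% = growth of vehicle-treated yeast cultures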; conditions: S. cerevisiae wt2 strain growth inhibition, active compounds read high
Method in brief: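 Steps: yeast strain treated with compound; growth recorded; inhibition calculated relative to cultures given vehicle alone.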

[2] = NCI Yeast Anticancer Drug Screen. Data for the mlh1 strain (AID 171);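 note: 0% = growth of vehicle-treated control cultures of the same strain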; conditions: S. cerevisiae mlh1 strain growth inhibition, active compounds read high
Method in brief: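 Yeast screen: mutant strain plus compound, growth scored against vehicle control wells.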

[3] = NCI Yeast Anticancer Drug Screen. Data for the mlh1 rad18 strain (AID 175); conditions: S. cerevisiae mlh1 rad18 strain growth inhibition, active compounds read high
Method in brief: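 Compound-treated yeast growth, normalised to vehicle controls. Strain bears defined DNA repair mutations.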

[4] = NCI Yeast Anticancer Drug Screen. Data for the rad18 strain (AID 177); conditions: S. cerevisiae rad18 mutant growth inhibition, active compounds read high
Method in brief: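 Inhibition values reflect reduced yeast growth compared with vehicle-treated controls, using a strain engineered with a DNA damage repair defect.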

[5] = NCI Yeast Anticancer Drug Screen. Data for the rad52 strain (AID 147);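 note: 0% = growth of vehicle-treated control cultures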; conditions: S. cerevisiae rad52 mutant growth inhibition, active compounds read high
Method in brief: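 Genetically altered yeast (DNA damage repair defect) treated with compound; inhibition calculated relative to vehicle.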

[6] = NCI Yeast Anticancer Drug Screen. Data for the wt1 strain (AID 149);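 note: 0% = growth of vehicle-treated wt1 cultures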; conditions: S. cerevisiae wt1 strain (SPY 50644) growth inhibition, active compounds read high
Method in brief: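 Readout: yeast growth inhibition, normalised to vehicle controls, in the wt1 strain exposed to test compounds.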

[7] = NCI Yeast Anticancer Drug Screen. Data for the rad50EPP+ strain (AID 151);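 note: 0% = growth of vehicle-treated control cultures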; conditions: S. cerevisiae rad50 mutant strain, active compounds read high
Method in brief: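 Strain rad50EPP+; compound exposure; % growth inhibition vs vehicle.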

[8] = NCI Yeast Anticancer Drug Screen. Data for the mgt1 strain (AID 153); conditions: S. cerevisiae mgt1 mutant growth inhibition, active compounds read high
Method in brief: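 Read-out: yeast growth inhibition vs vehicle control. Strain mgt1, drawn from a panel altered in DNA damage repair or cell cycle control.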

[9] = NCI Yeast Anticancer Drug Screen. Data for the rad50 strain (AID 155);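 note: 0% = growth of vehicle-only cultures of the same strain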; conditions: S. cerevisiae rad50 strain growth inhibition, active compounds read high
Method in brief: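 Compounds were tested on a yeast strain with an engineered DNA damage repair alteration; the reported value is growth inhibition normalised to vehicle treatment.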

[10] = NCI Yeast Anticancer Drug Screen. Data for the mec2-1 strain (AID 157); conditions: S. cerevisiae mec2-1 strain, active compounds read high
Method in brief: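 Cells of the genetically defined mec2-1 yeast strain are incubated with test compound. Inhibition of growth is calculated against vehicle-treated controls.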

[11] = NCI Yeast Anticancer Drug Screen. Data for the rad14 strain (AID 159);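 note: 0% = growth of vehicle-treated control cultures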; conditions: S. cerevisiae rad14 strain growth inhibition, active compounds read high
Method in brief: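 Compound-treated yeast with a defined DNA-repair lesion; growth inhibition normalised to vehicle-treated cultures.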

[12] = NCI Yeast Anticancer Drug Screen. Data for the sgs1 mgt1 strain (AID 161);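 note: 0% = growth of cultures given vehicle only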; conditions: S. cerevisiae sgs1 mgt1 strain, active compounds read high
Method in brief: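 Test agents were incubated with a DNA-repair-mutant yeast strain. Growth was then read and compared against vehicle-treated controls.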

[13] = NCI Yeast Anticancer Drug Screen. Data for the CLN2oe strain (AID 163);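 note: 0% = growth of vehicle-only control cultures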; conditions: S. cerevisiae CLN2oe strain, active compounds read high
Method in brief: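 Strain altered in cell-cycle control, incubated with compound; growth compared to solvent-treated controls.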

[14] = NCI Yeast Anticancer Drug Screen. Data for the cln2 rad14 strain (AID 165);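 note: 0% = growth equal to vehicle treated cultures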; conditions: S. cerevisiae cln2 rad14 strain, active compounds read high
Method in brief: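 The screen exposed genetically defined yeast (cln2 rad14) to test compounds and scored growth inhibition relative to vehicle-treated controls.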

[15] = NCI Yeast Anticancer Drug Screen. Data for the bub3 strain (AID 167); conditions: S. cerevisiae bub3 mutant strain, active compounds read high
Method in brief: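 Growth of a checkpoint-deficient yeast mutant is measured after compound exposure. Values represent inhibition relative to vehicle.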

[16] = NCI Yeast Anticancer Drug Screen. Data for the sgs1 strain (AID 173);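 note: 0% = growth of vehicle-only control cultures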; conditions: S. cerevisiae sgs1 mutant, active compounds read high
Method in brief: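 Inhibition of yeast growth served as the measure. The mutant strain was treated with each compound, and growth was normalised to cultures receiving vehicle alone.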

[17] = at 5.0 µM (retest, dose inferred, filed as 0.5)
[18] = at 50.0 µM (retest, dose inferred, filed as 5.0)

Measured: growth inhibition

COc1ccc(N=N/C(=N\NC(=O)c2cc(Br)ccc2O)c2ccc(N(CCC#N)CCC#N)cc2OC)cc1
inactive: [1]; at 1.2 µM -20% | [1]; at 3.7 µM -11% | [1]; at 11.0 µM -15% | [1]; at 33.0 µM -9% | [1]; at 100.0 µM 65% | [2]; at 1.2 µM 33% | [2]; at 3.7 µM 35% | [2]; at 11.0 µM 24% | [2]; at 33.0 µM 46% | [2]; at 100.0 µM 69% | [3]; [17] 20% | [3]; [18] 26% | [3]; at 50.0 µM 65.4% | [4]; at 1.2 µM 14% | [4]; at 3.7 µM 20% | [4]; at 11.0 µM 18% | [4]; at 33.0 µM 33% | [4]; at 100.0 µM 49%

O=[N+]([O-])c1cc(S(=O)(=O)Nc2ccccc2)ccc1Cl
inactive: [5]; at 1.2 µM 2% | [5]; at 3.7 µM 6% | [5]; at 11.0 µM 15% | [6]; at 1.2 µM -20% | [6]; at 3.7 µM -20% | [6]; at 11.0 µM 0% | [7]; at 1.2 µM 14% | [7]; at 3.7 µM 6% | [7]; at 11.0 µM 1% | [7]; at 33.0 µM 20% | [7]; at 100.0 µM 48% | [8]; at 1.2 µM 15% | [8]; at 3.7 µM 3% | [8]; at 11.0 µM 30% | [9]; at 1.2 µM -7% | [9]; at 3.7 µM 3% | [9]; [17] 34% | [9]; at 11.0 µM 19% | [10]; at 1.2 µM -10% | [10]; at 3.7 µM -5% | [10]; [17] 42% | [10]; at 11.0 µM 21% | [11]; at 1.2 µM -4% | [11]; at 3.7 µM -8% | [11]; at 11.0 µM 2% | [12]; [17] -26% | [13]; at 1.2 µM -8% | [13]; at 3.7 µM -1% | [13]; at 11.0 µM 35% | [14]; [17] 33% | [15]; at 1.2 µM 11% | [15]; at 3.7 µM 19% | [15]; [17] -20% | [15]; at 11.0 µM 45% | [1]; at 1.2 µM -26% | [1]; at 3.7 µM -6% | [1]; at 11.0 µM 4% | [2]; at 1.2 µM -34% | [2]; at 3.7 µM -20% | [2]; at 11.0 µM 13% | [16]; at 1.2 µM 4% | [16]; at 3.7 µM -3% | [16]; at 11.0 µM 33% | [3]; [17] 35% | [4]; at 1.2 µM 1% | [4]; at 3.7 µM 9% | [4]; at 11.0 µM 27%
active: [5]; at 33.0 µM 89% | [5]; at 100.0 µM 98% | [6]; at 33.0 µM 86% | [6]; at 100.0 µM 99% | [8]; at 33.0 µM 93% | [8]; at 100.0 µM 99% | [9]; at 33.0 µM 90% | [9]; [18] 99% | [9]; at 50.0 µM 88.5% | [9]; at 100.0 µM 97% | [10]; at 33.0 µM 91% | [10]; [18] 99% | [10]; at 50.0 µM 90.5% | [10]; at 100.0 µM 99% | [11]; at 33.0 µM 91% | [11]; at 100.0 µM 98% | [12]; [18] 95% | [12]; at 50.0 µM 90.5% | [13]; at 33.0 µM 93% | [13]; at 100.0 µM 98% | [14]; [18] 97% | [14]; at 50.0 µM 89.2% | [15]; at 33.0 µM 91% | [15]; [18] 96% | [15]; at 50.0 µM 86.2% | [15]; at 100.0 µM 99% | [1]; at 33.0 µM 90% | [1]; at 100.0 µM 99% | [2]; at 33.0 µM 89% | [2]; at 100.0 µM 98% | [16]; at 33.0 µM 89% | [16]; at 100.0 µM 98% | [3]; [18] 100% | [3]; at 50.0 µM 86.8% | [4]; at 33.0 µM 94% | [4]; at 100.0 µM 99%

NCc1c(O)ccc2ccccc12
active: [5]; at 100.0 µM 99% | [6]; at 33.0 µM 90% | [6]; at 100.0 µM 99% | [7]; at 100.0 µM 88% | [8]; at 33.0 µM 98% | [8]; at 100.0 µM 99% | [9]; at 33.0 µM 92% | [9]; [18] 83% | [9]; at 50.0 µM 89.2% | [9]; at 100.0 µM 98% | [10]; at 100.0 µM 99% | [11]; at 33.0 µM 99% | [11]; at 100.0 µM 99% | [12]; [18] 74% | [12]; at 50.0 µM 85.9% | [13]; at 100.0 µM 98% | [15]; at 33.0 µM 79% | [15]; at 50.0 µM 93.7% | [15]; at 100.0 µM 98% | [1]; at 11.0 µM 70% | [1]; at 33.0 µM 99% | [1]; at 100.0 µM 99% | [2]; at 33.0 µM 96% | [2]; at 100.0 µM 98% | [16]; at 33.0 µM 99% | [16]; at 100.0 µM 99% | [3]; [18] 83% | [3]; at 50.0 µM 94% | [4]; at 33.0 µM 87% | [4]; at 100.0 µM 99%
inactive: [5]; at 1.2 µM -17% | [5]; at 3.7 µM -11% | [5]; at 11.0 µM -1% | [5]; at 33.0 µM 64% | [6]; at 1.2 µM 8% | [6]; at 3.7 µM 11% | [6]; at 11.0 µM 27% | [7]; at 1.2 µM -5% | [7]; at 3.7 µM -18% | [7]; at 11.0 µM 10% | [7]; at 33.0 µM 52% | [8]; at 1.2 µM -2% | [8]; at 3.7 µM -7% | [8]; at 11.0 µM 3% | [9]; at 1.2 µM -11% | [9]; at 3.7 µM -10% | [9]; [17] -150% | [9]; at 11.0 µM 2% | [10]; at 1.2 µM -3% | [10]; at 3.7 µM -1% | [10]; [17] -46% | [10]; at 11.0 µM 4% | [10]; at 33.0 µM 25% | [10]; [18] -15% | [10]; at 50.0 µM 47.5% | [11]; at 1.2 µM -3% | [11]; at 3.7 µM 5% | [11]; at 11.0 µM 49% | [12]; [17] -60% | [13]; at 1.2 µM -6% | [13]; at 3.7 µM -4% | [13]; at 11.0 µM -1% | [13]; at 33.0 µM 18% | [14]; [17] -53% | [14]; [18] -25% | [14]; at 50.0 µM 17.2% | [15]; at 1.2 µM -7% | [15]; at 3.7 µM -4% | [15]; [17] -71% | [15]; at 11.0 µM 0% | [15]; [18] 60% | [1]; at 1.2 µM 6% | [1]; at 3.7 µM 9% | [2]; at 1.2 µM -10% | [2]; at 3.7 µM -4% | [2]; at 11.0 µM 4% | [16]; at 1.2 µM -10% | [16]; at 3.7 µM -5% | [16]; at 11.0 µM 37% | [3]; [17] -138% | [4]; at 1.2 µM -6% | [4]; at 3.7 µM -6% | [4]; at 11.0 µM 7%
